Most compounds without a hit are left out; they make up all but 19% or so of the library.
HT1080-NT tox – kills 2HG-producing HT-1080-NT fibrosarcoma cells | HT-1080-NT fibrosarcoma viability, CellTiter-Glo ATP luminescence, 48 h | Potency, µM (series often up to 46.1 µM), inactives show top-dose activity, negative = less viability, actives largely listed as cytotoxic | 360,000 tested, 1.6% active | AID 686970;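 note: NT is the 2HG producing partner of a matched IDH1 knockdown line; potency is the fitted concentration of half-maximal effect; 0% = DMSO-treated cells and -100% = media-only wells without cells; nearly all actives have a fitted effect of over 55% in size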
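Compounds were tested in concentration-response format on HT-1080-NT cells for 48 hours at 37 degrees C. Cell viability came from CellTiter-Glo luminescence; curves were classified by r2, response magnitude and activity.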
HT1080 IDH1KD tx – HT-1080 IDH1 knockdown cell toxicity (counter line) | 360,000 tested, 2% active | HT-1080 IDH1 knockdown viability, ATP luminescence, 48 h | Potency, µM (top dose mostly 46.1 µM), for inactives: at the highest dose activity, negative = toxicity, actives largely listed as cytotoxic;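 note: potency is the fitted concentration of half-maximal effect; 0% = DMSO wells and -100% = cell-free medium wells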
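Assay cells: HT-1080 with IDH1 knockdown, 750 per well, RPMI/5% FBS. Exposure: 48 h at 37 °C following 2 h pre-incubation. Read: CellTiter-Glo luminescence; fitted concentration-response, curve class assigned.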
TDP1 cell noCPT – qHTS for Inhibitors of human tyrosyl-DNA phosphodiesterase 1 (TDP1): qHTS in cells in absence of CPT; DT40 Tdp1-/- hTDP1 cells, no CPT, ATP luminescence, 48 h; AID 686978, 2013; 420,000 tested, 15% active; Potency, µM (series often up to 46.2 µM), without a hit: top-dose activity change, negative = growth inhibition, hits mostly inhibitors; note: potency is the fitted concentration of half-maximal effect; nearly all actives have a fitted effect of over 55% in size
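Cells were dispensed at 400 per well, compounds added by pin tool, plates incubated ≥48 hr at 37 °C, then CellTiter-Glo added for 30 min at room temperature before luminescence reading. Line: DT40 Tdp1-/- complemented with hTDP1; camptothecin omitted.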
IL-1B inflam inh – inhibitors of inflammasome signaling (IL-1 beta secretion); AID 743279; 360,000 tested, 4.7% active; THP-1 LPS/ATP IL-1B secretion, AlphaLISA, 16 h; hits give low values; activity change, % at 57.5 µM; in the data active = activity change below about -50%; inconclusive = mostly about -30% to -49%
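THP-1 cells pretreated 1 hr with compounds (up to 57.5 uM final), then stimulated with LPS (250 ng/mL final) plus ATP (1.25 mM final); secreted IL-1B measured by AlphaLISA after 16 hr, decreased signal indicating inhibition.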
TDP1 cell CPT – growth inhibition of DT40 Tdp1-/-;hTDP1 cells with camptothecin (screen for TDP1 inhibitors); AID 686979; chicken DT40 Tdp1-/-;hTDP1 cells + 20 nM CPT, ATP luminescence, 48 h; 420,000 tested, 12% active; Potency, µM (top dose mostly 46.2 µM), without a hit: at the top dose activity change, negative = growth inhibition, actives largely listed as inhibitors; note: potency is the fitted concentration of half-maximal effect; nearly all actives have a fitted effect of over 55% in size
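Chicken DT40 Tdp1-/- cells stably complemented with human TDP1 were seeded at 400 cells/well in medium containing 20 nM camptothecin, exposed to pin-transferred compounds, and grown at 37 °C for at least 48 hr. Viability was read as ATP luminescence.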
Starred values were filed as active, the others as inactive; i = inactive; u = inconclusive; x = not tested or not shown; [ ] = another dose, or the depositor's remark. Unless noted, calls come from the whole dose curve; as a rule, active = well fitted curve in the direction sought with a large enough effect; inconclusive = small, poorly fitted or top-dose-only effect, or another doubt; inactive = no such curve, though single readings can be large; an effect the other way counts as inactive or inconclusive. Unless noted, % is set by controls: 0 for no effect and ±100 for the full control effect.

SMILES	HT1080-NT tox	HT1080 IDH1KD tx	TDP1 cell noCPT	IL-1B inflam inh	TDP1 cell CPT
O=C1OC[C@@H]2CCCN2C(=O)[C@@H](CC(=O)N(CCO)Cc2ccccc2)C/C=C\C[C@H]1Cc1ccc(F)cc1	-8%	-10%	15µM*	-17	u
COC(=O)[C@]1(C)N[C@H](CN(C)C(=O)Nc2ccc(C(F)(F)F)cc2)[C@@H]2C(=O)N(C)C(=O)[C@@H]21	7%	3%	-4%	25	-18%
Cc1ccc(CSc2ncnc3onc(C)c23)cc1	16%	-1%	-16%	11	14%
COc1ccccc1C(CCN(Cc1ccccc1)C(C)=O)c1ccco1 (centres undefined)	u	u	16µM*	-17	u
CCCn1c(=O)c(C(=O)NNS(=O)(=O)c2ccc(NC(=O)OC)cc2)c(O)c2ccccc21	10%	2%	-44%	-14	-16%
O=S(=O)(c1ccc(Br)cc1)c1cnc2ccccc2n1	u	u	u	-101*	26µM*
CCOc1ccc2oc(C(=O)Nc3ccc(N4CCOCC4)cc3)c(C)c2c1	-6%	u	u	30	-3%
N#CCSc1nnc(-c2sc3ccccc3c2Cl)o1	u	u	u	-94*	u
COc1ccc(NC(=O)C(C)n2nnc3sc(-c4ccccc4)cc3c2=O)cc1Cl (centres undefined)	x	x	6.5µM*	x	13µM*
CCOC(=O)N1CCC(NC(=O)CC2C(=O)NCCN2Cc2cccc(F)c2F)CC1 (centres undefined)	-1%	8%	5%	6	17%
CCN(CC)c1ccc(NC(=O)c2cc(CN3CCCC3)on2)c(C)c1	x	x	13µM*	x	16µM*
Cc1nc(N/N=C/c2ccc(O)cc2)c2cnn(-c3ccccc3)c2n1	u	u	23µM*	-74*	u
Cn1cccc1C(=O)NC(=O)COC(=O)CNC(=O)CNC(=O)c1ccc(Cl)cc1Cl	-3%	-9%	1%	25	-18%
COc1ccc(NC(=O)Cn2c(C)cc3ccccc3c2=O)c(OC)c1	x	x	-7%	x	6%
COc1ccc2nc(NCc3ccccc3)[nH]c2c1	u	u	15µM*	-102*	u
Cc1noc(C)c1COc1ccccc1C(=O)NCCc1ccc(S(N)(=O)=O)cc1	6%	21%	1%	27	8%
CCOc1ccc(NC(=O)c2nnn(-c3ccc(F)c(Cl)c3)c2C)cc1	x	x	-26%	x	-26%
O=C(Nc1ccc(Cl)cc1)c1ccc2c(c1)OCO2	0%	0%	-26%	-7	-2%
CCC(C)C(=O)Nc1nnc(CCc2ccccc2)s1 (centres undefined)	-11%	-15%	u	6	u
CC1(C)Cc2c(c(N3CCOCC3)nc3sc(C(N)=O)c(N)c23)CO1	-18%	-4%	u	-15	9%
Cc1ccc(C)c(NC(=O)c2nc(-c3ccccc3)n(-c3ccccc3)n2)c1	13%	4%	u	u	u
c1ccc(-c2nnc(CN3CCCc4ccccc43)o2)cc1	-2%	-5%	23µM*	16	u
Cc1nc2nc[nH]c2cc1Br	3%	-5%	-4%	12	-1%
CCC(C)NC(=O)CN1C(=O)c2cccnc2Oc2ccc(C)cc21 (centres undefined)	x	x	-7%	x	-11%
CC(N)c1csc(Nc2ccc(S(C)(=O)=O)cc2)n1 (centres undefined)	7%	0%	0%	-3	16%
SMILES	HT1080-NT tox	HT1080 IDH1KD tx	TDP1 cell noCPT	IL-1B inflam inh	TDP1 cell CPT
Cc1cccc(-c2nnn3c2nc(NCc2ccc4c(c2)OCO4)c2ccccc23)c1	x	x	u	x	23µM*
O=C(NC12CC3CC(CC(C3)C1)C2)c1ccc(-c2ccc(Br)cc2)o1	-7%	u	16µM*	u	23µM*
CSCc1c(C(=O)NC2CCCc3ccccc32)oc2ccccc12 (centres undefined)	2%	2%	u	-7	u
O=C(c1ccc(CNS(=O)(=O)c2cccc(Cl)c2)cc1)N1CCCCC1	6%	2%	15µM*	-16	16µM*
O=C(NCC(c1ccco1)S(=O)(=O)c1cccs1)c1ccccc1F (centres undefined)	x	x	u	x	-27%
CC(Cc1cccs1)NC(=S)Nc1ccc(Cl)c(Cl)c1 (centres undefined)	u	-25%	u	-95*	21µM*
O=C(Nc1ccc(SC(F)F)cc1)c1ccc(F)cc1	-9%	-3%	-3%	-10	-22%
Cc1occc1C(=O)n1nnc2ccccc21	-4%	0%	21µM*	-9	u
Cc1ccc2cc(CN(Cc3ccco3)C(=O)NC3CCCCC3)c(=O)[nH]c2c1C	-27%	-22%	29µM*	u	16µM*
CN(CCc1ccccc1)C(C(=O)Nc1ccc2c(c1)OCCO2)c1ccnc2ccccc12 (centres undefined)	u	u	u	-18	u
CN(C)CCNC(=O)c1cccc(-c2cnc3c(NC=O)cc(-c4ccccc4F)cn23)c1	u	u	21µM*	-15	u
CN1CCc2c(sc(NC(=O)CSc3ccccc3)c2-c2nc3ccccc3s2)C1	x	x	21µM*	x	u
COc1ccc(/C=N/NC(=O)c2nc(-c3ccccc3)n(-c3ccccc3)n2)c(O)c1	u	u	16µM*	57	u
COc1ccc(NC2CCCCC2NS(=O)(=O)c2ccc(C)cc2)cc1 (centres undefined)	-5%	-5%	u	20	u
CCOC(=O)Cc1csc(/C(=N/O)C(N)=O)n1	-11%	0%	0%	-14	-23%
COc1cc(CNCCO)cc(Br)c1OCc1ccccc1	-6%	-9%	-24%	-1	-11%
COc1cc(CNc2ccc3[nH]c(=O)[nH]c3c2)cc(Br)c1OCc1ccc(F)cc1	-7%	-20%	15µM*	x	7.3µM*
COc1ccc(CN2CCN(C(C)=O)CC2)cc1OC1CCN(C(=O)c2ccc3[nH]c(C)c(C)c3c2)CC1	x	x	-28%	x	-11%[9.04 µM]
O=C(Cn1ncc2c3ccccc3n(Cc3ccccc3F)c2c1=O)NCCCN1CCCC1=O	-17%	-25%	-20%	-53*	u
Cc1ccc(-c2cc(C(=O)N/N=C/C(Br)=C/c3ccccc3)n[nH]2)o1	21µM*	21µM*	10µM*	u	12µM*
Cc1ccccc1CNC(=O)C1CCC(=O)N(C2CCCCCC2)C1 (centres undefined)	4%	-2%	u	i	-3%
